Test results reported in PubChem BioAssay (NCATS).
Results filed as inconclusive are left out. Active and inactive are the calls of the source. Calls follow the shape of the dose curve; as a rule, active = well fitted curve in the direction sought with a large enough effect; inconclusive = small, poorly fitted or top-dose-only effect, or another doubt; inactive = no such curve, though single readings can be large; an effect the other way counts as inactive or inconclusive.

How the values were obtained:
[1] = Cellular Toxicity (caspase-3) Jurkat (AID 655); conditions: Jurkat caspase-3 activation, luminescence, DMSO = 0%, tamoxifen = 100%; at 92.2 µM (top of the series);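 also: cells exposed to compound for 16 h at 37 °C before reading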
Procedure, shortened: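 Jurkat cells (5000/well) in complete medium exposed 16 h at 37 C; caspase-3/7 activity read by Caspase-Glo luminescence after 20 min at room temperature. Normalized to DMSO and 100 uM tamoxifen; AC50 from Hill fits.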

[2] = Cellular Toxicity (caspase-3) HUV-EC-C (AID 656); conditions: HUV-EC-C cells, caspase-3 activation (apoptosis), vehicle = 0, 100 µM tamoxifen = 100%; series mostly up to 92.2 µM
Procedure, shortened: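 HUV-EC-C cells (1000/well) in complete medium, compound-treated 16 h at 37 °C; caspase-3/7 activity read by Caspase-Glo 3/7 luminescence. Normalized to DMSO (basal) and 100 uM tamoxifen (100%); AC50 from Hill-equation concentration-response fits.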

[3] = Cellular Toxicity (caspase-3) SHSY5Y (AID 657); conditions: SH-SY5Y caspase-3 activation, DMSO zero, 10 µM staurosporine = 100%; series mostly up to 91.7 µM
Procedure, shortened: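 SH-SY5Y human neuroblastoma cells, 1500/well, exposed to compound for 16 hours at 37 °C in complete medium. Caspase-3/7 activity read by Caspase-Glo luminescence after 1 hr at room temperature, normalized to DMSO and 10 uM staurosporine; AC50 from Hill fit.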

[4] = Cellular Toxicity (caspase-3) BJ (AID 658); conditions: BJ fibroblasts, luminescence, normalized: DMSO 0%, staurosporine 100%; series mostly up to 91.7 µM
Procedure, shortened: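 Plated BJ cells (1000/well) rested 5 hr, received compound for 16 hr at 37 °C, then Caspase-Glo 3/7 reagent for 1 hr at room temperature before luminescence reading.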

[5] = Cellular Toxicity (caspase-3) MRC-5 (AID 659); conditions: MRC-5 cells, luminescence, normalized: DMSO 0%, 10 µM staurosporine 100%; series mostly up to 91.7 µM
Procedure, shortened: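 Apoptosis readout in MRC-5 cells: luciferase light generated after caspase 3/7 cleaves a peptide-aminoluciferin substrate, measured post 16 hr compound incubation at 37 °C.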

[6] = Cellular Toxicity (caspase-3) Mesangial (AID 660); conditions: mesangial cells, normalized: DMSO 0%, 100 µM tamoxifen 100%; series mostly up to 91.7 µM;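 also: cells exposed to compound for 16 h before the caspase read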
Procedure, shortened: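 AC50 values come from Hill-equation fits of caspase 3/7 activation, measured as Caspase-Glo luminescence in human glomerular mesangial cells exposed to compound for 16 h at 37 °C; 100% set by 100 uM tamoxifen.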

[7] = Cellular Toxicity (caspase-3) SK-N-SH (AID 661); conditions: SK-N-SH caspase-3 activation, qHTS, DMSO as zero, staurosporine as full; series mostly up to 91.7 µM
Procedure, shortened: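 Apoptosis readout in SK-N-SH neuroblastoma: Caspase-Glo 3/7 luminescence following 16 hr treatment in complete culture medium. Normalization used DMSO and 10 uM staurosporine controls.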

[8] = Cellular Toxicity (caspase-3) H-4-II-E (AID 663); conditions: H-4-II-E rat hepatoma; Potency: caspase-3 activation; series mostly up to 92.2 µM
Procedure, shortened: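 Caspase 3/7 activation measured in H-4-II-E cells in complete culture medium after 16 hr treatment at 37 °C, using luciferase-coupled substrate readout; AC50 values come from Hill-equation fits of normalized concentration-response data.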

[9] = Cellular Toxicity (caspase-3) NIH 3T3 (AID 666); conditions: NIH 3T3 caspase-3 activation, apoptosis/toxicity, 0% DMSO, 100% is 100 µM tamoxifen; series mostly up to 92.2 µM;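 also: caspase signal read after 16 h compound exposure; 0% = DMSO basal and 100% = 100 µM tamoxifen stimulation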
Procedure, shortened: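 Activity: caspase-3/7 induction, NIH 3T3 cells, 16 hr treatment at 37°C, luminescent Caspase-Glo detection; AC50 via Hill equation.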

[10] = Cellular Toxicity (caspase-3) Renal Proximal Tubule (AID 667); conditions: renal proximal tubule cells, primary cells freshly taken from rat, solvent-only wells 0%, staurosporine 100%; series mostly up to 91.7 µM;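 also: cells exposed to compound for 16 hours at 37 °C before detection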
Procedure, shortened: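 Freshly isolated primary rat kidney proximal tubule cells, 1000/well, treated 16 hr at 37 °C, then Caspase-Glo 3/7 luminescence after 1 hr. Normalized to DMSO and 10 uM staurosporine; AC50 from Hill fit.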

[11] = Cell Viability - LYMP2-001 (AID 921); conditions: LYMP2-001 lymphoblastoid cell viability; series mostly up to 92.2 µM;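 also: 0% = DMSO only and full inhibition = tetraoctylammonium bromide control wells; nearly all actives have a fitted effect of over 70% in size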
Procedure, shortened: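 Human lymphoblastoid LYMP2-001 cells, 2500 per well, in complete medium, treated 24 h at 37 C. Viability from cellular ATP by CellTiter-Glo luminescence; AC50 from Hill-equation fits of qHTS concentration-response.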

[12] = MultiTox-Fluor Cytotoxicity Assay - LYMP1-001 - Dead Cells (AID 946); conditions: LYMP1-001 lymphoblastoid cells, dead-cell protease fluorescence; series mostly up to 92.2 µM;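 also: 0% = DMSO and 100% = tetraoctylammonium bromide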
Procedure, shortened: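 In this qHTS, 15 uM tetraoctylammonium bromide defined 100% and DMSO defined basal activity. Lymphoblastoid cells (LYMP1-001, 2500 per well) received compound for 16 hr at 37 C before a fluorogenic dead-cell substrate readout at 485/520 nm.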

[13] = Cell Viability - LYMP1-002 - Assay at 16 hr (AID 948); conditions: LYMP1-002 lymphoblastoid cell viability; series mostly up to 92.2 µM;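 also: 0% = DMSO alone and full effect = 92 µM tetraoctylammonium bromide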
Procedure, shortened: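 LYMP1-002 human lymphoblastoid cells, 2500/well, were treated with compounds for 16 hr at 37 C in complete medium. Viability was read as intracellular ATP by CellTiter-Glo luminescence, and AC50 was derived from a Hill fit to concentration-response data.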

[14] = MultiTox-Fluor Cytotoxicity Assay - LYMP1-002 - Live Cells (AID 955); conditions: LYMP1-002 lymphoblastoid live-cell protease fluorescence viability; series mostly up to 46.1 µM; also: % is scaled to controls: 0 for no effect and ±100 for the full control effect
Procedure, shortened: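 In this qHTS viability format, lymphoblastoid cells (LYMP1-002, human) received compound for 16 hr at 37 C. Fluorogenic GF-AFC cleavage by viable cells was detected at 405/510 nm after 1 h at room temperature.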

[15] = MultiTox-Fluor Cytotoxicity Assay - LYMP1-003 - Dead Cells (AID 961); conditions: LYMP1-003 lymphoblastoid cells, dead-cell protease fluorescence; series mostly up to 92.2 µM;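 also: 0% = DMSO and 100% = tetraoctylammonium bromide; nearly all actives have a fitted effect of over 70% in size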
Procedure, shortened: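 Acute toxicity is scored as increased dead-cell protease activity in human lymphoblastoid LYMP1-003 cells after 16 h compound exposure in complete culture medium. Activity is normalized to DMSO basal and 15 uM tetraoctylammonium bromide as full response.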

[16] = MultiTox-Fluor Cytotoxicity Assay - LYMP1-003 - Live Cells (AID 962); conditions: LYMP1-003 lymphoblastoid cells, MultiTox-Fluor live-cell protease fluorescence; series mostly up to 92.2 µM;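 also: 0% = DMSO only and full loss = 92 µM tetraoctylammonium bromide; cytotoxic hits lower the live-cell protease signal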
Procedure, shortened: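 Human lymphoblastoid line LYMP1-003 in complete culture medium, treated 16 hr with titrated compounds. Viable cells quantified via cell-permeant GF-AFC substrate fluorescence; AC50 derived by Hill fitting.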

[17] = Cell Viability - LYMP1-003 - Assay at 24 hr (AID 963); conditions: LYMP1-003 lymphoblastoid cell viability; series mostly up to 92.2 µM;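 also: plate controls were DMSO only for no effect and tetraoctylammonium bromide positive control for full effect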
Procedure, shortened: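 The lymphoblastoid line was treated with titrated compounds for 24 hours, and viable cell number estimated from luciferase-based ATP luminescence.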

[18] = Cell Viability - LYMP1-003 - Assay at 40 hr (AID 964); conditions: LYMP1-003 lymphoblastoid viability; series mostly up to 92.2 µM; also: % is scaled to controls: 0 for no effect and ±100 for the full control effect; nearly all actives have a fitted effect of over 60% in size
Procedure, shortened: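 Acute toxicity is scored as a concentration-dependent loss of intracellular ATP in LYMP1-003 cells (2500/well, complete medium) after 40 hr at 37 C, measured by CellTiter-Glo luminescence; AC50 values derive from standard Hill modelling.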

[19] = Cell Viability - LYMP2-003 (AID 965); conditions: LYMP2-003 lymphoblastoid cell viability; series mostly up to 92.2 µM;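 also: cells exposed to compounds for 24 h before reading; 0% = DMSO only and full effect = 92 µM tetraoctylammonium bromide; nearly all actives have a fitted effect of over 50% in size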
Procedure, shortened: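 Human lymphoblastoid LYMP2-003 cells, 2500/well, exposed to compounds for 24 h at 37 C in complete medium. Viability read as intracellular ATP by CellTiter-Glo luminescence; AC50 from Hill-equation fits of qHTS concentration-response data.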

[20] = Cell Viability - LYMP2-005 (AID 967); conditions: LYMP2-005 lymphoblastoid cell viability; series mostly up to 92.2 µM;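 also: plate controls were DMSO only for no effect and 92 µM tetraoctylammonium bromide control for full effect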
Procedure, shortened: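 Human lymphoblastoid LYMP2-005 cells, 2,500 per well in complete medium, rested 5 h at 37C then compound-treated 24 h at 37C. Intracellular ATP read by CellTiter-Glo luminescence after 30 min at room temperature; AC50 from Hill-equation fits of concentration-response data.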

COc1cc(/C=C/c2ccccc2)oc(=O)c1
inactive: caspase-3 activation [1] -4.56% | outcome [2] | outcome [3] | outcome [4] | outcome [5] | outcome [6] | outcome [7] | Potency [8] | outcome [9] | outcome [10] | Potency [11] | Potency [12] | Potency [13] | Potency [14] | Potency [15] | Potency [16] | Potency [17] | Potency [18] | Potency [19] | Potency [20]

CCCCCCCCCCCCCC(=O)O
inactive: caspase-3 activation [1] -2.86% | outcome [2] | outcome [3] | outcome [4] | outcome [5] | outcome [6] | outcome [7] | Potency [8] | outcome [9] | outcome [10] | Potency [11] | Potency [12] | Potency [13] | Potency [14] | Potency [15] | Potency [16] | Potency [17] | Potency [18] | Potency [19] | Potency [20]

COc1ccc(/C=C/c2cc(OC)cc(=O)o2)cc1
inactive: caspase-3 activation [1] -4.41% | outcome [2] | outcome [3] | outcome [4] | outcome [5] | outcome [6] | outcome [7] | Potency [8] | outcome [9] | outcome [10] | Potency [11] | Potency [12] | Potency [13] | Potency [14] | Potency [15] | Potency [16] | Potency [17] | Potency [18] | Potency [19] | Potency [20]

O=C(O)c1ccccc1
inactive: caspase-3 activation [1] 0.102% | outcome [2] | outcome [3] | outcome [4] | outcome [5] | outcome [6] | outcome [7] | Potency [8] | outcome [9] | outcome [10] | Potency [11] | Potency [12] | Potency [13] | Potency [14] | Potency [15] | Potency [16] | Potency [17] | Potency [18] | Potency [19] | Potency [20]

C=C(C)C1CC=C(C)C(O)C1 (stereo not given)
inactive: caspase-3 activation [1] -2.18% | outcome [2] | outcome [3] | outcome [4] | outcome [5] | outcome [6] | outcome [7] | Potency [8] | outcome [9] | outcome [10] | Potency [11] | Potency [12] | Potency [13] | Potency [14] | Potency [15] | Potency [16] | Potency [17] | Potency [18] | Potency [19] | Potency [20]

C=CC(=C)CCC=C(C)C
inactive: caspase-3 activation [1] -0.362% | outcome [2] | outcome [3] | outcome [4] | outcome [5] | outcome [6] | outcome [7] | Potency [8] | outcome [9] | outcome [10] | Potency [11] | Potency [12] | Potency [13] | Potency [14] | Potency [15] | Potency [16] | Potency [17] | Potency [18] | Potency [19] | Potency [20]
